Some test systems named below: SR leukemia; RPMI-8226 leukemia; OVCAR-8 ovarian; OVCAR-5 ovarian; OVCAR-4 ovarian; SK-OV-3 ovarian; IGROV1 ovarian; OVCAR-3 ovarian; HS 578T breast; NCI/ADR-RES ovarian; T-47D breast; BT-549 breast; MDA-MB-435 melanoma; SW-620 colon; MCF7 breast; HCT-116 colon; HCC-2998 colon; KM12 colon; MDA-MB-468 breast.
Test in all cases: NCI-60 one-dose screen, 48 h (100 = growth as untreated, 0 = no growth, -100 = all killed)
Conditions in all cases: 10 µM unless noted

This is part of a sample that, as a whole, favours compounds with a hit. Of some 83,000 tested, about 20% had one in any assay.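 Plates (96-well) were seeded with cells, treated with compound at one concentration, and incubated for 48 hours before percent growth was determined.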 Values without a mark were called inactive. The source made the active and inactive calls. How the source made its calls: active means growth percent below 10; inactive means the rest.

For the compound `COc1cccc(-c2ccc(/C=N/NC(=O)c3[nH]c4ccc(Br)cc4c3-c3ccccc3)s2)c1`, the growth in the experiment on SR leukemia is 6.57% (active); in the experiment on RPMI-8226 leukemia it was -22.9% (active); in the experiment with OVCAR-8 ovarian, 0.0466% (active); with OVCAR-5 ovarian, -5.23% (active); in the experiment with OVCAR-4 ovarian, 31.7%; with SK-OV-3 ovarian it was 22.1%. Further, the growth in the experiment with IGROV1 ovarian is 8.09% (active); in the experiment with OVCAR-3 ovarian, -40.5% (active); in the experiment on HS 578T breast, 17.8%; with NCI/ADR-RES ovarian, -50.1% (active); with T-47D breast, 52.9%; in the experiment with BT-549 breast, -26.9% (active). Besides, the growth is -51.3% (active) in the experiment with MDA-MB-435 melanoma; 20.4% in the experiment with SW-620 colon; 1.38% (active) in the experiment on MCF7 breast; -27.5% (active) with HCT-116 colon; 5.11% (active) in the experiment with HCC-2998 colon; -14.2% (active) in the experiment on KM12 colon. In addition, the growth in the experiment with MDA-MB-468 breast was 7.16% (active).

For the compound `COc1ccc(Nc2nnc(-c3c[nH]c4ccccc34)o2)cc1`, the growth in the experiment on SR leukemia was 70.5%; in the experiment on RPMI-8226 leukemia, 32.5%; in the experiment on OVCAR-8 ovarian, 86.2%; in the experiment with OVCAR-5 ovarian, 103%; in the experiment on OVCAR-4 ovarian, 85.3%; with SK-OV-3 ovarian, 74.2%. Also, the growth was 60.9% in the experiment on IGROV1 ovarian; 94.4% with OVCAR-3 ovarian; 81.2% in the experiment with HS 578T breast; 73.8% in the experiment on NCI/ADR-RES ovarian; 71.9% in the experiment with T-47D breast; 77.8% with BT-549 breast. Also, the growth in the experiment on MDA-MB-435 melanoma is 81.9%; in the experiment on SW-620 colon it was 93%; in the experiment on MCF7 breast it was 58.6%; in the experiment with HCT-116 colon it was 92.4%; with HCC-2998 colon, 108%; with KM12 colon it was 65.3%. For the same compound, the growth in the experiment with MDA-MB-468 breast was -7.14% (active).

As for `O=C(N/N=C/c1ccc(Br)o1)c1[nH]c2ccc(Br)cc2c1-c1ccccc1`, the growth in the experiment on SR leukemia is 5.02% (active); in the experiment on RPMI-8226 leukemia it was 10.6%; with OVCAR-8 ovarian it was -35.9% (active); with OVCAR-5 ovarian it was -21.8% (active); in the experiment on OVCAR-4 ovarian, -17.2% (active); with SK-OV-3 ovarian it was 22%. In addition, the growth was 5.42% (active) in the experiment with IGROV1 ovarian; -28.6% (active) in the experiment on OVCAR-3 ovarian; -4.62% (active) in the experiment with HS 578T breast; -41.6% (active) with NCI/ADR-RES ovarian; 27.1% in the experiment on T-47D breast; -27.8% (active) with BT-549 breast. Further, the growth was -29.1% (active) in the experiment on MDA-MB-435 melanoma; 6.96% (active) with SW-620 colon; 0.0933% (active) with MCF7 breast; -13.3% (active) with HCT-116 colon; -7.57% (active) with HCC-2998 colon; -1.58% (active) in the experiment on KM12 colon. In addition, in the experiment with MDA-MB-468 breast, the growth was 5.25% (active).

Turning to `C[C@@H](Nc1c(C#N)cnc2ccc(-c3cnc4[nH]ncc4c3)cc12)c1ccccc1`, the growth was -8.05% (active) in the experiment on SR leukemia; -1.82% (active) in the experiment with RPMI-8226 leukemia; 24.4% with OVCAR-8 ovarian; 15.2% with OVCAR-5 ovarian; 36.9% in the experiment with OVCAR-4 ovarian; 19.5% in the experiment on SK-OV-3 ovarian. Besides, the growth was -60.6% (active) in the experiment on IGROV1 ovarian; 3.49% (active) in the experiment with OVCAR-3 ovarian; -19.5% (active) in the experiment on HS 578T breast; 17.7% with NCI/ADR-RES ovarian; 10.9% in the experiment on T-47D breast; -21.7% (active) in the experiment with BT-549 breast. In addition, the growth with MDA-MB-435 melanoma was 22.4%; in the experiment on SW-620 colon it was 40.2%; in the experiment with MCF7 breast it was -27.9% (active); in the experiment on HCT-116 colon, 20.2%; with HCC-2998 colon it was 33.3%; with KM12 colon, 30%. In addition, the growth in the experiment with MDA-MB-468 breast was -70.1% (active).

Regarding `Cn1cc(-c2cc(N)n3nc(-c4c[nH]c5ccc(Cl)cc45)cc3n2)c2cccnc21`, the growth in the experiment with SR leukemia was -26.2% (active); in the experiment on RPMI-8226 leukemia, -17.8% (active); in the experiment with OVCAR-8 ovarian it was -76.2% (active); with OVCAR-5 ovarian, -82.5% (active); in the experiment on OVCAR-4 ovarian, -42% (active); in the experiment on SK-OV-3 ovarian, -73.5% (active). In addition, the growth is -77.7% (active) in the experiment on IGROV1 ovarian; -71.3% (active) in the experiment with OVCAR-3 ovarian; -26.2% (active) in the experiment on HS 578T breast; -73.8% (active) in the experiment on NCI/ADR-RES ovarian; -65.9% (active) with T-47D breast; -77.1% (active) with BT-549 breast. The growth in the experiment with MDA-MB-435 melanoma is -84.2% (active); with SW-620 colon, -72.8% (active); with MCF7 breast it was -81.2% (active); in the experiment on HCT-116 colon, -90.7% (active); with HCC-2998 colon it was -98.5% (active); in the experiment on KM12 colon, -70.2% (active). Moreover, the growth with MDA-MB-468 breast is -93.7% (active).

For `COc1ccc(-c2nc3ccc(-c4nnc(SCc5ccccc5)o4)cc3[nH]2)cc1OC`, the growth in the experiment with SR leukemia is 56.3%; in the experiment with RPMI-8226 leukemia, 44.5%; with OVCAR-8 ovarian, 6.86% (active); with OVCAR-5 ovarian, 34.2%; in the experiment with OVCAR-4 ovarian, -45.4% (active); in the experiment on SK-OV-3 ovarian, 62.9%. Further, the growth with IGROV1 ovarian is 42.8%; with OVCAR-3 ovarian, 10.7%; with HS 578T breast, 2.46% (active); in the experiment with NCI/ADR-RES ovarian, 7.16% (active); in the experiment with T-47D breast, 32.4%; in the experiment on BT-549 breast, 49.7%. In addition, the growth was 40% in the experiment with MDA-MB-435 melanoma; 15.9% in the experiment on SW-620 colon; 21.7% with MCF7 breast; 8.42% (active) in the experiment with HCT-116 colon; 63.2% with HCC-2998 colon; 61.2% in the experiment with KM12 colon. For the same compound, in the experiment on MDA-MB-468 breast, the growth was 44.1%.

Turning to `COc1ccc(C(=O)c2cc(C(C)=O)c3c(C)cc(C)cn23)cc1`, the growth with SR leukemia is 31.8%; with RPMI-8226 leukemia, 67.7%; in the experiment on OVCAR-8 ovarian, 18.4%; in the experiment on OVCAR-5 ovarian it was 80.5%; in the experiment with OVCAR-4 ovarian it was 49.8%; with SK-OV-3 ovarian it was 29.1%. Besides, the growth in the experiment on IGROV1 ovarian is 80.8%; in the experiment on OVCAR-3 ovarian, 43.9%; in the experiment on HS 578T breast, 43.4%; in the experiment with NCI/ADR-RES ovarian it was 35%; with T-47D breast it was 48.6%; with BT-549 breast, 25.4%. Further, the growth with MDA-MB-435 melanoma was 49.1%; in the experiment with SW-620 colon it was 82.2%; with MCF7 breast, 35.2%; in the experiment on HCT-116 colon it was 19.6%; with HCC-2998 colon, 76.1%; with KM12 colon, 71.2%. Also, in the experiment with MDA-MB-468 breast, the growth was 59.6%.

For `COc1ccc2c(c1)C(=O)N(C)C2C1c2c(cc3c(c2OC)OCO3)CCN1C` (configuration not stated), the growth was 18.8% in the experiment with SR leukemia; 73.8% with RPMI-8226 leukemia; 78.1% in the experiment on OVCAR-8 ovarian; 67.2% in the experiment with OVCAR-5 ovarian; 69.4% with OVCAR-4 ovarian; 64% with SK-OV-3 ovarian. The growth in the experiment with IGROV1 ovarian was 43.2%; in the experiment with OVCAR-3 ovarian, 9.03% (active); in the experiment with HS 578T breast, 48.4%; with NCI/ADR-RES ovarian, 27.9%; in the experiment with T-47D breast it was 56.3%; with BT-549 breast, 68.5%. For the same compound, the growth is -21.1% (active) in the experiment with MDA-MB-435 melanoma; 23.9% in the experiment on SW-620 colon; 14.7% with MCF7 breast; 27.5% with HCT-116 colon; 63.2% with HCC-2998 colon; 15.9% in the experiment with KM12 colon. Also, the growth in the experiment with MDA-MB-468 breast is 8.46% (active).

Source of the values: PubChem BioAssay (NCI).
